In PubChem BioAssay (EPA / NIEHS):
Activity calls are given as the source filed them. Rule for the calls: active = hit-call score of the fitted dose curve at least 0.9, where 1 is the maximum; inactive = score below 0.9.

Tests used:
Conditions in all cases: mRNA level, 48 h; actives raise or lower the signal
[1] = read-out: Cytochrome P450 (CYP24A1), CYP24A1 (gene 1591); assay: LTEA_HepaRG_CYP24A1: Life Technologies and Expression Analysis (LTEA) Assay for Cytochrome P450 (CYP24A1) using HepaRG (AID 2283478)
Summary of the method: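 mRNA of CYP24A1 quantified by TaqMan qRT-PCR (ACTB/GAPDH/POLR2A normalization) after 48 h chemical exposure of HepaRG cells, top concentration 100 uM, half-log steps, 0.5% DMSO vehicle, duplicates. Curves fitted bidirectionally against DMSO baseline.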

[2] = read-out: Cytochrome P450 (CYP1A2), CYP1A2 (gene 1544); assay: LTEA_HepaRG_CYP1A2: Life Technologies and Expression Analysis (LTEA) Assay for Cytochrome P450 (CYP1A2) using HepaRG (AID 2283479);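 for AC50: TaqMan qRT-PCR transcript level normalized to ACTB GAPDH and POLR2A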
Summary of the method: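 CYP1A2 transcript measured by TaqMan qRT-PCR against three housekeeping genes after 48-hour chemical exposure of HepaRG cells. Eight-point half-log series topping at 100 uM in 0.5% DMSO, duplicates; gain or loss fitted relative to vehicle.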

[3] = read-out: cysteine-aspartic acid protease (CASP8), CASP8 (gene 841); assay: LTEA_HepaRG_CASP8: Life Technologies and Expression Analysis (LTEA) Assay for cysteine-aspartic acid protease (CASP8) using HepaRG (AID 2283480)
Summary of the method: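 Concentration-response in duplicate up to 100 uM (half-log steps, 0.5% DMSO) on differentiated HepaRG cultures for 48 h. Expression change of CASP8 mRNA is determined by TaqMan qRT-PCR with housekeeping-gene normalization.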

[4] = read-out: Cytochrome P450 (CYP2B6), CYP2B6 (gene 1555); assay: LTEA_HepaRG_CYP2B6: Life Technologies and Expression Analysis (LTEA) Assay for Cytochrome P450 (CYP2B6) using HepaRG (AID 2283481)
Summary of the method: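 CYP2B6 transcript level quantified by qRT-PCR against three housekeeping genes, fitted bidirectionally relative to DMSO. HepaRG cultures received chemicals for 48 h, 8-point half-log series from 100 uM in 0.5% DMSO, duplicate wells, serum-free induction medium.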

[5] = read-out: Cytochrome P450 2C19 (Homo sapiens) (UniProt P33261); assay: LTEA_HepaRG_CYP2C19: Life Technologies and Expression Analysis (LTEA) Assay for CYP2C19 using HepaRG (AID 2283482)
Summary of the method: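 CYP2C19 transcript levels by qRT-PCR, normalized to three housekeeping genes, in HepaRG cells after 48 h chemical exposure. Eight-point half-log series topping at 100 uM, 0.5% DMSO vehicle. Increases and decreases both fitted against DMSO.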

[6] = read-out: CYP2C8 (gene 1558); assay: LTEA_HepaRG_CYP2C8: Life Technologies and Expression Analysis (LTEA) Assay for CYP2C8 using HepaRG (AID 2283483)
Summary of the method: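 This is a transcriptional endpoint in HepaRG cultures: 48 h exposure, highest concentration 100 uM. CYP2C8 mRNA is quantified by TaqMan qRT-PCR.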

[7] = read-out: CYP2C9 (gene 1559); assay: LTEA_HepaRG_CYP2C9: Life Technologies and Expression Analysis (LTEA) Assay for CYP2C9 using HepaRG (AID 2283484)
Summary of the method: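 Eight-point concentration-response (highest 100 uM, half-log dilutions) in HepaRG cells for 48 h; CYP2C9 expression by qRT-PCR normalized to ACTB, GAPDH, POLR2A. Bidirectional fit, DMSO baseline.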

[8] = read-out: CYP2E1 (gene 1571); assay: LTEA_HepaRG_CYP2E1: Life Technologies and Expression Analysis (LTEA) Assay for CYP2E1 using HepaRG (AID 2283485)
Summary of the method: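 Assay uses 48 h exposure of HepaRG hepatic cells, eight concentrations to 100 uM. Expression of CYP2E1 is quantified by TaqMan qRT-PCR with ACTB, GAPDH and POLR2A normalization; curves fitted in both directions relative to vehicle.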

[9] = read-out: CYP4A11 (gene 1579); assay: LTEA_HepaRG_CYP4A11: Life Technologies and Expression Analysis (LTEA) Assay for CYP4A11 using HepaRG (AID 2283486)
Summary of the method: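 Readout is CYP4A11 transcript level by qRT-PCR, normalized to three housekeeping genes and fitted bidirectionally against 0.5% DMSO. Human HepaRG cells were treated 48 h, in duplicate, with an 8-point half-log series topping at 100 uM.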

[10] = read-out: Cytochrome P450 3A4 (Homo sapiens) (UniProt P08684); assay: LTEA_HepaRG_CYP3A4: Life Technologies and Expression Analysis (LTEA) Assay for CYP3A4 using HepaRG (AID 2283487)
Summary of the method: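 In a human hepatic line (HepaRG), duplicate wells were treated 48 h with up to 100 uM chemical in half-log dilutions. Endpoint: CYP3A4 mRNA induction or loss relative to 0.5% DMSO vehicle, by qRT-PCR.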

Measured: AC50

Sequence of Cytochrome P450 2C19 (Homo sapiens) (P33261 whole entry, looked up): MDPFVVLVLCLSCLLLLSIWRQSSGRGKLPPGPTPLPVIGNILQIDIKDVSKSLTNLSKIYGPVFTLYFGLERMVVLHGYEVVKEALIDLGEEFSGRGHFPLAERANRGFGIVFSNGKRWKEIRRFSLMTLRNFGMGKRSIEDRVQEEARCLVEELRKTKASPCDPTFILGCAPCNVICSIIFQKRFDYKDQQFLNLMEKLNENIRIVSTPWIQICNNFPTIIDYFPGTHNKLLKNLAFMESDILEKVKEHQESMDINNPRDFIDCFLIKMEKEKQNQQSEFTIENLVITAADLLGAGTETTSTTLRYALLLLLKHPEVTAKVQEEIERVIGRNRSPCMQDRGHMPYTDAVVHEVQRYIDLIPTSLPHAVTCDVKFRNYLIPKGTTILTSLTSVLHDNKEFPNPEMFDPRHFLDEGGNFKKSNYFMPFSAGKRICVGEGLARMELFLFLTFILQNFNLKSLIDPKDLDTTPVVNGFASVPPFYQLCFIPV
Sequence of Cytochrome P450 3A4 (Homo sapiens) (P08684 whole entry, looked up): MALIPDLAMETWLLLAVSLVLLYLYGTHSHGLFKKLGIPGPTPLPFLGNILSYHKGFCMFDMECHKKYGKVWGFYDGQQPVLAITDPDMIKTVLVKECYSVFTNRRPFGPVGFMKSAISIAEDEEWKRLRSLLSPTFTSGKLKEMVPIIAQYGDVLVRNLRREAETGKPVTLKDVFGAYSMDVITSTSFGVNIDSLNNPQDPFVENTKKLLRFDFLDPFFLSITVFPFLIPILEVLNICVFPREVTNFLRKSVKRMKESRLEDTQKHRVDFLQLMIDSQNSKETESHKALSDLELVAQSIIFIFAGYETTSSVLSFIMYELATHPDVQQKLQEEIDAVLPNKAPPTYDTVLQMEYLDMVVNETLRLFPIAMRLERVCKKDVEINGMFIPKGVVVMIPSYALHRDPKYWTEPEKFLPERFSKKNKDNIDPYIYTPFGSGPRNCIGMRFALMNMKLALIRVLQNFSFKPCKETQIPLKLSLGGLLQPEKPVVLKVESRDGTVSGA

O=C(O)CC(O)(CC(=O)O)C(=O)O
inactive: all assays above

C=CCc1ccc(OC)c(OC)c1
active: [4] 2.13 µM
inactive: all other assays above

c1ccc2occc2c1
active: [4] 5.44 µM
inactive: all other assays above

CN(C)C(=O)NC1(c2ccccc2)CCN(CCC[C@]2(c3ccc(Cl)c(Cl)c3)CCCN(C(=O)c3ccccc3)C2)CC1
active: [4] 20 µM | [5] 23.6 µM | [7] 19.7 µM | [8] 17.7 µM | [9] 23.6 µM
inactive: [1] | [3] | [6]

CCCCCCCCCCCCCCCCO
active: [4] 13.1 µM | [8] 50 µM | [9] 16.8 µM
inactive: all other assays above

Cc1cc(SC2=C(O)C[C@@](CCc3ccc(N)cc3)(C(C)C)OC2=O)c(C(C)(C)C)cc1CO
inactive: [1] | [3] | [7]
active: [4] 2.89 µM | [5] 0.972 µM | [6] 3.03 µM | [8] 7.16 µM | [9] 2.25 µM

NC1CCCCC1
inactive: all assays above

CC(=O)OC1CC(C)OC(C)O1 (configuration not stated)
not listed: [2] | [10]
inactive: all other assays above

NC=O
inactive: all assays above

CC(C)c1cccc(C(C)C)c1NC(=O)NS(=O)(=O)c1cc(C(C)(C)O)co1
active: [4] 5.18 µM | [5] 8.04 µM | [8] 33.9 µM | [9] 29.5 µM | [10] 3.54 µM
inactive: all other assays above

COc1ccc(OC(F)(F)F)cc1CN[C@H]1CCCN[C@H]1c1ccccc1
inactive: [1] | [3] | [6]
active: [4] 86.1 µM | [5] 2.8 µM | [7] 83.7 µM | [8] 16.8 µM | [9] 9.12 µM

CCCCCCCCCC[N+](C)(C)[O-]
active: [4] 34 µM
inactive: all other assays above

Nc1nc(=S)c2[nH]cnc2[nH]1
active: [2] 3.04 µM | [4] 5.84 µM | [5] 9.48 µM | [6] 32.2 µM | [7] 7.91 µM | [8] 5.72 µM | [9] 6.3 µM | [10] 27.6 µM
inactive: [1] | [3]

CC(C)(C)c1ccccc1
inactive: all assays above

Cc1c(C)c2c(c(C)c1O)CCC(C)(COc1ccc(CC3SC(=O)NC3=O)cc1)O2 (configuration not stated)
inactive: [1] | [3] | [6] | [7]
active: [2] 15.8 µM | [4] 26.4 µM | [8] 25.6 µM | [9] 27.5 µM

COC(=O)CCC(=O)OC
not listed: [2] | [10]
inactive: all other assays above

O=C(O)c1cccnc1
not listed: [7] | [10]
inactive: all other assays above

N[C@@H](Cc1c[nH]c2ccccc12)C(=O)O
not listed: [2] | [10]
inactive: all other assays above

O=C(N[C@@H](c1ccccc1)[C@@H]1CCCCN1)c1cccc(C(F)(F)F)c1Cl
active: [3] 82.8 µM | [4] 32.7 µM | [5] 78.8 µM | [7] 36.1 µM | [8] 13.1 µM | [9] 24.2 µM
inactive: [1] | [6]

CC1(C)C(=O)NC(=O)N1CO
not listed: [2]
inactive: all other assays above

CCc1nc(N)nc(N)c1-c1ccc(Cl)cc1
active: [4] 82.3 µM | [6] 79.6 µM | [7] 44.5 µM | [8] 26 µM | [9] 64.2 µM
inactive: [1] | [3]

Oc1ccc(O)cc1
not listed: [2]
inactive: all other assays above
